High-throughput results from PubChem BioAssay.
PLK1 PBD inh – qHTS for Inhibitors of PLK1-PDB (polo-like kinase 1 - polo-box domain): Primary Screen. Serine/threonine-protein kinase PLK1 (Homo sapiens), P53350. Plk1 PBD binding of FITC phosphopeptide, fluorescence polarization. Potency, µM, without a hit: max response, negative = inhibition, hits mostly inhibitors. 360,000 tested, 2.8% active; further: potency means the concentration at half of the fitted maximal effect; series mostly up to about 57 µM; on the % scale 0 is the no-effect control and ±100 the full control effect; nearly all actives have a fitted effect of over 65% in size
Target sequence (P53350 whole entry, looked up, the tested form may be a part): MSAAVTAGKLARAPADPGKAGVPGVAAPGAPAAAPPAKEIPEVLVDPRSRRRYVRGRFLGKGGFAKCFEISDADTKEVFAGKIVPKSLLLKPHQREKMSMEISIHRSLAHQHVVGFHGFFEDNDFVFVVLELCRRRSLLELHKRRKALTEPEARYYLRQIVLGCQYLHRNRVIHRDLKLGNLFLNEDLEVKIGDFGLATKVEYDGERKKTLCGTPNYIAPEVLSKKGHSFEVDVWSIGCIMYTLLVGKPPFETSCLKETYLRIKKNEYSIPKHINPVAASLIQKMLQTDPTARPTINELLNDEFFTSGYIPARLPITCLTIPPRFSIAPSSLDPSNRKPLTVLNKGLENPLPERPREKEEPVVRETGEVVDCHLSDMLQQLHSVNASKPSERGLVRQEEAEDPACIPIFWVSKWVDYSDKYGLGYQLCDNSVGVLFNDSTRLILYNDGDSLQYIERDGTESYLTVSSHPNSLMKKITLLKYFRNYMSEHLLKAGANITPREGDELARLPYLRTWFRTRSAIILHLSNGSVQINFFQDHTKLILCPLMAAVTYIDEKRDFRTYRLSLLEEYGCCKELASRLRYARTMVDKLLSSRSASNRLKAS
VDR inh – Inhibitors of the vitamin D receptor (VDR): qHTS. VDR-SRC2-3 peptide fluorescence polarization, 2 h. AID 504847, 2011. Potency, µM, for the others: max response, negative = inhibition, most hits filed as inhibitors. 400,000 tested, 0.93% active; further: potency means the concentration at half of the fitted maximal effect; on the % scale 0 is the no-effect control and ±100 the full control effect
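Measured by FP: displacement of SRC2-3 coactivator peptide from VDR by library compounds, following a two-hour ambient incubation.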
WRN inhibitor – qHTS for Inhibitors of WRN Helicase; Bifunctional 3'-5' exonuclease/ATP-dependent helicase WRN (Homo sapiens), Q14191; WRN helicase unwinding, fluorescent forked duplex, kinetic; Potency, µM (top dose mostly 114 µM), without a hit: at the top dose activity change, negative = inhibition, usual class: inhibitors; 360,000 tested, 0.46% active; AID 651768, 2012; further: potency means the concentration at half of the fitted maximal effect; on the % scale 0 is the no-effect control and ±100 the full control effect; nearly all actives have a fitted effect of over 55% in size
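Fluorescence dequenching readout, ex 525 nm/em 598 nm, kinetic mode: forked duplex DNA (100 nM final) with adjacent fluorophore and quencher unwound by WRN (20 nM final) with 2 mM ATP. Compound preincubation 15 min, room temperature.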
FEN1 inh – qHTS Assay for the Inhibitors of Human Flap endonuclease 1 (FEN1) | P39748 | Recombinant FEN1 flap cleavage, fluorescence, 15 min | Potency, µM (titrated, usually from 114 µM), inactives show at the highest dose activity change, negative = inhibition, most hits filed as inhibitors | 390,000 tested, 0.35% active | AID 588795, 2011; further: potency means the concentration at half of the fitted maximal effect; on the % scale 0 is the no-effect control and ±100 the full control effect; nearly all actives have a fitted effect of over 65% in size
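Quantitative HTS format: each compound was titrated, incubated with 10 nM nuclease for 15 min at room temperature, then challenged with flap substrate at 50 nM final. Signal change over 15 min gave concentration–effect curves.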
PI5P4Ka inh – qHTS for Inhibitors of phosphatidylinositol 5-phosphate 4-kinase (PI5P4K). 330,000 tested, 1.2% active. max response, %. PI5P4Kalpha enzyme, ADP-Glo luminescence, 60 min; stronger effect = lower value. Phosphatidylinositol 5-phosphate 4-kinase type-2 alpha (Homo sapiens), P48426; active means max response of -50% or lower; inconclusive means between -30% and -50%; inactive means -30% or higher; further: value at the top dose of about 77 µM; on the % scale 0 is the no-effect control and ±100 the full control effect
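Quantitative HTS of the MLSMR library against PI5P4Kalpha with substrate. ATP added last at 5 microM final; room temperature, 60 minutes. Remaining ATP depleted, ADP converted and read as luminescence.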
TCR activator – Activators of T cell receptors: qHTS campaign. primary human leukocytes, anti-CD3, IL-2 HTRF, 48 h. Potency, µM (top dose mostly 9.22 µM), for the others: top-dose activation of IL-2 secretion, usual class: activators. 330,000 tested, under 10 active. AID 504894, 2011; further: % of control where 0% means no effect
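IL-2 release read by HTRF sandwich (Eu cryptate donor, d2 acceptor, 665 nm emission) after 48 hr exposure of primary human leukocytes to compound together with anti-CD3 beads in the absence of co-stimulatory signals.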
TbPYK confirm – qHTS of Trypanosoma Brucei Inhibitors: Confirmatory Assay for Cherry-picked Compounds; shares compounds with PLK1 PBD inh; AID 720569, 2013; Potency, µM (series often up to 76.9 µM), for the others: top-dose activity change, negative = inhibition, actives largely listed as inhibitors; recombinant TbPYK, Kinase-Glo ATP luminescence; 890 tested, 67% active; further: potency means the concentration at half of the fitted maximal effect; on the % scale 0 is the no-effect control and ±100 the full control effect; nearly all actives have a fitted effect of over 70% in size
TbPYK ADP-Glo – qHTS of Trypanosoma Brucei Inhibitors: Orthogonal Assay for Cherry-picked Compounds; shares compounds with PLK1 PBD inh; 890 tested, 62% active; recombinant TbPYK, ADP-Glo luminescence, 60 min; Potency, µM (titrated, usually from 76.9 µM), without a hit: top-dose activity change, negative = inhibition, hits mostly inhibitors; further: potency means the concentration at half of the fitted maximal effect; on the % scale 0 is the no-effect control and ±100 the full control effect; nearly all actives have a fitted effect of over 75% in size
Active calls of the source: *; ? = inconclusive; . = no result shown; [ ] = another dose, or the depositor's remark. Only some compounds are listed: those with a hit (about 3.7% of all), similar ones and a draw of the others. Unless noted, the call rests on the fitted dose curve; in most records, active means well fitted curve in the direction sought with a large enough effect; inconclusive means small, poorly fitted or top-dose-only effect, or another doubt; inactive means no such curve, though single readings can be large; an effect the other way counts as inactive or inconclusive.

SMILES	PLK1 PBD inh	VDR inh	WRN inhibitor	FEN1 inh	PI5P4Ka inh	TCR activator	TbPYK confirm	TbPYK ADP-Glo
O=C1C(=Cc2ccccc2Cl)CCc2ccccc21	-18%	.	-6%[57.1 µM]	.	-27	.	25µM*	9%
Cc1ccc(OCc2nnc(NC(=O)c3ccco3)s2)cc1	-2%	7%	-5%	-1%	-22	-2%	.	.
COc1ccc(C=C2CCc3ccccc3C2=O)cc1	4%	.	-2%	.	?	.	25µM*	12%
Cc1ccc(N=c2ssnc2Cl)cc1	1.7µM*	28µM*	50µM*	-1%	-66*	7%	6.3µM*	8.9µM*
O=C(CN1CC[n+]2c(-c3cccs3)csc21)c1ccc(-c2ccccc2)cc1	-8%	?	14%	6%	-14	-8%	.	.
O=C(CSc1cn[nH]n1)Nc1cccc(C(=O)O)c1	4.2µM*	45µM*	?	8%	-64*	-6%	14µM*	35µM*
O=C(c1ccccc1)c1ccccc1N1C(=O)C=CC1=O	3.4µM*	25µM*	13µM*	-10%	?	0%	4µM*	4µM*
CCn1c(C(=O)N2CCCC(C(=O)NCCc3ccc(C)cc3)C2)cc2sccc21 (stereo unspecified)	1%	0%	-18%	0%	.	3%	16µM*	32µM*
Cn1c(=O)n(C)c2cc(N3CCCCC3)c(NC(=O)c3ccc(C(C)(C)C)cc3)cc21	.	4%	.	-4%	.	.	.	.
O=C(N/N=C/c1ccc(N2CCCCC2)o1)c1ccccc1	?	22µM*	?	3%	1	5%[46.1 µM]	32µM*	32µM*
Oc1ccc(/C=N/N2CCCCC2)c(O)c1O	11µM*	?	?	?	?	-1%	32µM*	35µM*
O=C(CSc1nnnn1-c1ccc(O)cc1)Nc1ccc(N2CCOCC2)c(Cl)c1	0%	-11%	-14%	-10%	.	-1%	.	.
COC(=O)c1ccc2nc(-c3ccco3)c(Cc3ccc(C)cc3)n2c1	-17%	.	-2%	.	-19	.	20µM*	25µM*
O=C(COC(=O)c1ccc(S(=O)(=O)NCc2ccco2)cc1)Nc1ccccc1	-7%	13%	-6%	-2%	-7	0%	.	.
COc1cc(OC)cc(C(=O)Nc2nc(-c3nnn(-c4ccc(F)c(Cl)c4)c3C)ns2)c1	.	8%	.	-27%	.	.	.	.
CCOC(=O)C1CCCN(C(=O)c2ccc(-c3ccc([N+](=O)[O-])cc3)o2)C1 (stereo unspecified)	30µM*	?	?	-6%	?	2%	?	?
O=C1C=C(O)c2cccc(O)c2C1=O	-18%	-14%	-25%	?	?	3%	.	.
O=C(NNC(=O)c1cccc2ccccc12)c1ccc(Cl)cc1Cl	0%	0%	2%	15%	1	4%	.	.
N#Cc1c(N)oc(-c2ccco2)c1-c1ccco1	-14%	-8%	-35%	-17%	?	-10%	.	.
Cc1ccc(C2CC(=O)N3CN(c4ccc(Br)cc4)CSC3=C2C#N)o1 (stereo unspecified)	-13%	45µM*	2%	-7%	.	11%	32µM*	16µM*
O=C(Nc1ccc(C(=O)N2CCCC2)cc1)c1ccccc1	-6%	7%	-3%	-2%	-28	2%	28µM*	8%
COC(=O)c1ccc2nc(-c3ccco3)c(Cc3ccccc3C(F)(F)F)n2c1	?	.	-9%	.	-4	.	?	?
CCOCCSc1c(C)cnc2c1c(=O)n(C)c(=O)n2C	.	5%	.	-3%	.	.	.	.
Clc1ccc(-c2cn3cc(Cl)ccc3n2)cc1	-9%	-12%	-2%	13%	-1	-3%	.	.
CN(C)C(=O)c1ccc(-c2ccc3ncnc(NCc4cccs4)c3c2)cc1	.	49%	.	.	.	.	.	.
SMILES	PLK1 PBD inh	VDR inh	WRN inhibitor	FEN1 inh	PI5P4Ka inh	TCR activator	TbPYK confirm	TbPYK ADP-Glo
COc1ccc(NC(=O)CSc2[nH]c(=O)cc(C)c2C#N)cc1OC	-9%	8%	-16%	0%	.	.	.	.
Cc1cc(NS(=O)(=O)c2ccc(NC(=O)/C=C/c3ccc(C)o3)cc2)nc(C)n1	8.4µM*	?	-16%[11.6 µM]	?	?	-10%	7.9µM*	11µM*
C=C(CN(C)C)C(=O)c1cc(C)ccc1C	2.7µM*	45µM*	22µM*	-4%	-1	4%	5.6µM*	16µM*
CN(C(=O)COC(=O)CSc1ccc([N+](=O)[O-])cc1)C1CCS(=O)(=O)C1 (stereo unspecified)	-12%	6%	-9%	-6%	-1	0%	.	.
S=C(c1ccc(-c2ccc(Cl)cc2Cl)o1)N1CCCC1	?	?	-2%	17%	-12	2%	?	?
O=C(NNC(=S)NCc1ccco1)c1ccc(Cl)s1	-18%	1%	-4%	-2%	1	1%	.	.
COc1ccc2c(c1)c1c(c(=O)n(-c3ccccc3C)c(=O)n1CC(=O)Nc1c(C)cccc1C)n2C	.	13%	.	-2%	.	.	.	.
Cc1ccc(NC(=O)c2cc(N3C(=O)C=CC3=O)ccc2N2CCOCC2)cc1	3µM*	28µM*	35µM*	-1%	-63*	10%	10µM*	11µM*
CC(=O)SC(C[N+](=O)[O-])c1cn(C(C)=O)c2ccccc12 (stereo unspecified)	4.2µM*	45µM*	?	-2%	-26	-9%	?	?
